About 11,000 (3.5%) of roughly 310,000 compounds were called active. Roughly 4% stayed inconclusive and do not appear here. What follows is part of a selection rich in actives, with near analogues and random picks from the rest. Unmarked numbers belong to inactive results. Calls follow the shape of the dose curve; as a rule, active = well fitted inhibition curve with a large enough effect; inconclusive = small, poorly fitted or top-dose-only effect, or another doubt; inactive = no such curve, though single readings can be large or run the other way. Non-standard residues stand in square brackets, D forms with d. Residues, ends and D or L forms follow the SMILES beside them. Groups on a side chain read outwards from the residue. *: point of attachment. X1 = CCC(C)C(N)C1=NC(C(=O)*)CS1; Orn = NCCC[CH](N)C(=O)O
Potency is read from the fitted curve at half-maximal effect.

The assay addresses 4'-phosphopantetheinyl transferase ffp (Bacillus subtilis) (UniProt Q9F4F7). In words: qHTS Assay for Inhibitors of Bacillus subtilis Sfp phosphopantetheinyl transferase (PPTase).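 Also: the enzyme is Sfp with the accession as filed and its product quenches rhodamine fluorescence.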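 As to largest response in the series, negative = inhibition: 0% = enzyme reaction without inhibitor and -100% = no enzyme wells.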 The note with it: Biochemical Sfp PPTase activity. The method, boiled down: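 Reaction rates are the 30-min fluorescence difference (ex 525, em 598 nm) in wells containing 15 nM Sfp, 5 uM rhodamine-CoA and 12.5 uM BHQ-2-YbbR at pH 7.6 with 10 mM MgCl2.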
(qHTS replaces the single test concentration by a dilution series.)
As to `CN1CCN(S(=O)(=O)c2ccc(NC(=S)NC(=O)C3CC3)cc2)CC1`, the largest response in the series, negative = inhibition is 22.5%.

On to `COc1ccc(N2CCN(C(=O)c3ccc(N4CCCCS4(=O)=O)cc3)CC2)cc1`, for which the largest response in the series, negative = inhibition was 1.49%.

Turning to `O=C(CSc1ccc(-c2ccc(F)cc2)nn1)Nc1ccc2c(c1)OCCO2`, the largest response in the series, negative = inhibition was -25.1%.

On to `COC(=O)C(NS(=O)(=O)c1ccc(F)cc1)c1ccccc1` (stereo unspecified), for which the largest response in the series, negative = inhibition is 16.1%.

Turning to `CCOC(=O)c1sc(=S)n2c1[nH]c(=O)c1ccc(C(=O)OC)cc12`, the Potency is 15.8 µM (active).

Regarding `O=c1nc2s/c(=C\c3ccco3)c(=O)n2nc1Cc1ccccc1`, the Potency is 28.2 µM (active).

Regarding `O=C(N/N=C/c1ccc(O)c2ccccc12)c1cccnc1`, the largest response in the series, negative = inhibition was 7.11%.

Regarding `CCOc1ccc(NC(=S)NC(=O)/C=C/c2ccc(OC)cc2)c([N+](=O)[O-])c1`, the Potency was 70.8 µM (active).

Regarding `Brc1ccc(-c2nn[nH]n2)cc1`, the largest response in the series, negative = inhibition is 19%.

For the molecule `Cc1cccc(N2CCN(C(=O)c3cccc(N4C(=O)C5C6C=CC(C6)C5C4=O)c3)CC2)c1C` (stereo unspecified), the largest response in the series, negative = inhibition is 14.6%.

For `Cc1cc(N2CCN(S(=O)(=O)c3ccc(C)c(C)c3)CC2)c2ccccc2n1`, the largest response in the series, negative = inhibition is -20.8%.

Regarding `c1ccc2nc(C3=NCCN3)cnc2c1`, the largest response in the series, negative = inhibition is 2.82%.

As for `Cn1cc(-c2nc3cnc(N4CCNCC4)nc3n(CCC#N)c2=O)c2ccccc21`, the largest response in the series, negative = inhibition was -19.5%.

For the molecule `NS(=O)(=O)c1ccc(NC(=S)Nc2ccc(Br)c(Cl)c2)cc1`, the Potency is 56.2 µM (active).

With `Cc1cc(-c2n[nH]c(=S)n2/N=C/C(Br)=C/c2ccccc2)n[nH]1`, the Potency was 39.8 µM (active).

On to `Cc1ccc(-c2ncc(Cl)cc2-c2ccc(S(C)(=O)=O)cc2)cn1`, for which the largest response in the series, negative = inhibition is 13.6%.

As to `O=S(=O)(Nc1ccc2cn[nH]c2c1)c1ccccc1`, the largest response in the series, negative = inhibition was 14.6%.

`CCNC(=O)N1CCCC(C(=O)c2ccc(-c3ccccc3)cc2)C1` (stereo unspecified): the largest response in the series, negative = inhibition is 4.19%.

As to `CCn1c(COc2ccccc2)nnc1SCC(=O)NCc1ccco1`, the largest response in the series, negative = inhibition is 21.1%.

As to `CCOc1cc(/C=N/O)ccc1OCc1ccccc1F`, the largest response in the series, negative = inhibition was 2.28%.

Consider `CC(=O)N1CCOc2ccc(S(=O)(=O)N3CCC(C(=O)Nc4ccccc4F)CC3)cc21`, for which the largest response in the series, negative = inhibition is 2.67%.

In the case of `Cc1csc(NC(=O)Nc2ccccc2[N+](=O)[O-])n1`, the largest response in the series, negative = inhibition is -6.55%.

In the case of `O=S(=O)(NC1CC1)c1ccc(F)c(F)c1`, the largest response in the series, negative = inhibition is 16.5%.

In the case of `CNc1ccc(NC(C)=O)cc1[N+](=O)[O-]`, the largest response in the series, negative = inhibition is 18.8%.

As to `CCO/C=C1\C(=O)N(c2ccc(OCC)cc2)C(=O)c2ccccc21`, the largest response in the series, negative = inhibition was 3.31%.

For the molecule `O=S(=O)(NC1CCCCC1N1CCC(O)CC1)c1ccc(Cl)cc1` (stereo unspecified), the largest response in the series, negative = inhibition was 10.1%.

For `C=C1CCN(C(CC(C)C)C(=O)NCc2cc(OC)c(OC)c(OC)c2)S(=O)(=O)c2ccccc21` (stereo unspecified), the largest response in the series, negative = inhibition was -15.6%.

On to `COc1cccc(-c2noc(C3CCCN(C(=O)c4ccc(F)cc4)C3)n2)c1` (stereo unspecified), for which the largest response in the series, negative = inhibition was 12.5%.

For `COc1cc(C(=O)NCc2ccncc2)cc(Br)c1OCc1ccccc1`, the largest response in the series, negative = inhibition is 4.37%.

For the molecule `Cn1c(SCC(=O)c2ccc(F)cc2)nnc1-c1ccccn1`, the largest response in the series, negative = inhibition is -4.04%.

For `CCCc1nc2c(c(=O)c3ccccc3n2C)c(=O)n1-c1cc(C)cc(C)c1`, the largest response in the series, negative = inhibition is -11.4%.

With `Cc1cc(C)n(-c2nc(O)cc(=O)[nH]2)n1`, the Potency was 15.8 µM (active).

On to `CCC(C)C(N)C1=NC(C(=O)NC(CC(C)C)C(=O)NC(CCC(=O)O)C(=O)NC(C(=O)NCCCCC2NC(=O)C(CC(N)=O)NC(=O)C(CC(=O)O)NC(=O)C(Cc3cnc[nH]3)NC(=O)C(Cc3ccccc3)NC(=O)C(C(C)CC)NC(=O)C(CCCN)NC2=O)C(C)CC)CS1` (stereo not drawn) (cyclo(DNK([Ile-Glu-Leu-X1])[Orn]IFH); configuration not given here), for which the largest response in the series, negative = inhibition is -53.6%.

As to `CCCCN1C(=O)C(C)=C(C)C1OCCc1ccc(OC)c(OC)c1` (stereo unspecified), the largest response in the series, negative = inhibition is 14%.

In the case of `O=C(N/N=C/c1ccoc1)c1ccc(Cl)cc1Cl`, the largest response in the series, negative = inhibition is 5.37%.

`Cc1cc(=O)[nH]c(SCC(N)=O)c1C#N`: the largest response in the series, negative = inhibition is -20.3%.

`COc1ccccc1C1CCN(C(=S)Nc2ccc(Br)cc2)CC1`: the largest response in the series, negative = inhibition was 16.1%.

Turning to `CCC(CC)c1nnc(NC(=O)c2nn(C)c(=O)c3ccccc23)s1`, the largest response in the series, negative = inhibition was 10.8%.

Turning to `COc1ccc(C)cc1NC(=O)NCCCCc1ccccc1`, the largest response in the series, negative = inhibition is -4.5%.

Turning to `CCn1c(-c2ccncc2)n[nH]c1=S`, the Potency is 39.8 µM (active).

Regarding `CCOc1cc2[nH]c(=O)n(Cc3ccc(C(=O)NCCCN4CCCC4=O)cc3)c(=O)c2cc1OCC`, the largest response in the series, negative = inhibition was 9.7%.

As to `CCCCC/C=C\C[C@H](O)/C=C/C=C/C=C/[C@@H](O)CCCC(=O)O`, the largest response in the series, negative = inhibition was 6.53%.

On to `CCCCN=C1C([N+](=O)[O-])=CC=C2C1=NC1(CCCCC1)N2O`, for which the Potency was 28.2 µM (active).

`CCCNC(=O)CCc1c(C)nc2c(c(C)nn2-c2ccc(C)cc2)c1C`: the largest response in the series, negative = inhibition was 20.1%.

Turning to `CC1CCN(C(=S)c2cccc([N+](=O)[O-])c2)CC1`, the Potency is 44.7 µM (active).

For `COc1ccc(N2CCN(C(=O)CSc3ncnc4c3cnn4-c3ccc(OC)cc3)CC2)cc1`, the largest response in the series, negative = inhibition was -1.71%.

The record behind these values is PubChem BioAssay AID1490 (National Center for Advancing Translational Sciences (NCATS), 2009).
